The source of these data is PubChem BioAssay (NCI).

Common to all, as to assay: NCI-60 one-dose screen, 48 h (100 = growth as untreated, 0 = no growth, -100 = all killed)
In one test the test system is HCT-15 colon. The note with it: 10 µM unless noted.
In the next test the test system is HT29 colon. To be noted: 10 µM unless noted.
For another test, the system named is SNB-75 CNS. To be noted: 10 µM unless noted.
In another test the test system is SNB-19 CNS. To be noted: 10 µM unless noted.
The subject of the next test is PC-3 prostate. To be noted: 10 µM unless noted.
The test system of another test is SK-MEL-5 melanoma. To be noted: 10 µM unless noted.
For another test, the system named is UACC-62 melanoma. The note with it: 10 µM unless noted.
The next test relates to LOX IMVI melanoma. The note with it: 10 µM unless noted.
Another test deals with SK-MEL-28 melanoma. The note with it: 10 µM unless noted.
For another test, the system named is SK-MEL-2 melanoma. To be noted: 10 µM unless noted.
Another test has as its system EKVX NSCLC. The note with it: 10 µM.
Another test has as its system SN12C renal. To be noted: 10 µM unless noted.
Another test concerns UO-31 renal. To be noted: 10 µM unless noted.
The subject of the next test is TK-10 renal. To be noted: 10 µM unless noted.
The next test deals with ACHN renal. The note with it: 10 µM unless noted.
In a further test the test system is CAKI-1 renal. To be noted: 10 µM unless noted.
For the next test, the system named is A498 renal. The note with it: 10 µM unless noted.
A further test concerns CCRF-CEM leukemia. To be noted: 10 µM.
Another test has as its system MOLT-4 leukemia. The note with it: 10 µM unless noted.
Another test concerns U251 CNS. The note with it: 10 µM unless noted.

Compounds without any hit were thinned out: in the full panel of roughly 83,000, 20% have a hit.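 Assay: single dose, 48 h. Readout: percent growth (0 = no net growth; negative = cell death). Active: <10.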 A number with no mark means an inactive call. The source made the active and inactive calls.

On to `COC1(OC)N=C(N)C2(C#N)C3(C(=O)Nc4ccccc43)C12C#N` (configuration not stated), for which the growth with HCT-15 colon was 83.8%; with HT29 colon, 98.9%; in the test with SNB-75 CNS, 66.5%; in the test on SNB-19 CNS, 108%; in the test on PC-3 prostate, 87%; with SK-MEL-5 melanoma, 81.8%. For the same compound, the growth in the test on UACC-62 melanoma was 47%; with LOX IMVI melanoma, 50.3%; with SK-MEL-28 melanoma, 103%; in the test with SK-MEL-2 melanoma it was 83.5%; with EKVX NSCLC, 77.4%; in the test with SN12C renal, 93.8%. Moreover, the growth with UO-31 renal was 52.9%; in the test on TK-10 renal, 98%; in the test with ACHN renal it was 67.3%; in the test on CAKI-1 renal, 21.3%; with A498 renal, -9.49% (active); in the test with CCRF-CEM leukemia, 77.8%. The growth in the test on MOLT-4 leukemia is 88.7%.
As to `O=C(Nc1cccc2[nH]c(C(F)(F)F)nc12)c1ccc(F)cc1`, the growth is 96.9% in the test with HCT-15 colon; 99.3% with HT29 colon; 97.3% in the test on SNB-75 CNS; 78.6% with SNB-19 CNS; 71.7% with U251 CNS; 69.5% in the test on SK-MEL-5 melanoma. Also, the growth in the test on UACC-62 melanoma is 51.6%; in the test on LOX IMVI melanoma, 87.8%; in the test with SK-MEL-28 melanoma it was 79.7%; with SN12C renal it was 81.8%; in the test with UO-31 renal, 63%; in the test on TK-10 renal, 113%. The growth was 82.7% in the test with ACHN renal; 84% with CAKI-1 renal; 19% in the test with A498 renal; 51.7% with CCRF-CEM leukemia; 65.5% in the test with MOLT-4 leukemia.
Turning to `CCOC(=O)c1c(C)oc2ncnc(Nc3ccc(C(=O)NCCc4ccccc4)cc3)c12`, the growth was 92.3% in the test on HCT-15 colon; 58.9% in the test on HT29 colon; 7.02% (active) in the test with SNB-75 CNS; 84.1% with SNB-19 CNS; 59.2% in the test on PC-3 prostate; 85.6% in the test with SK-MEL-5 melanoma. Further, the growth with UACC-62 melanoma is 95%; in the test with LOX IMVI melanoma, 75.2%; in the test on SK-MEL-28 melanoma, 87.9%; in the test with SK-MEL-2 melanoma, 82.5%; with EKVX NSCLC, 90.4%; with SN12C renal, 99.4%. Besides, the growth was 97.4% in the test on UO-31 renal; 102% in the test with TK-10 renal; 88.7% in the test with ACHN renal; 92.6% in the test on CAKI-1 renal; 77.6% with A498 renal; 105% with MOLT-4 leukemia.
In the case of `Nc1ncn([C@@H]2O[C@H](CO)[C@@H](O)C2(F)F)c(=O)n1`, the growth was 52.2% with HCT-15 colon; 70.1% in the test on HT29 colon; 65% in the test with SNB-75 CNS; 58.9% in the test on SNB-19 CNS; 63.6% in the test with PC-3 prostate; 70.8% in the test on SK-MEL-5 melanoma. Moreover, the growth with UACC-62 melanoma was 47.3%; in the test with LOX IMVI melanoma, 34.5%; in the test on SK-MEL-28 melanoma, 78.5%; with SK-MEL-2 melanoma it was 104%; in the test with EKVX NSCLC, 86.1%; with SN12C renal, 51.7%. Also, the growth in the test on UO-31 renal is 39%; in the test with TK-10 renal it was 91.1%; with ACHN renal, 7.28% (active); in the test on CAKI-1 renal it was 27.9%; in the test on A498 renal it was 38%; with CCRF-CEM leukemia, 23.7%. In the test with MOLT-4 leukemia, the growth is 35.6%.
As for `CC(=O)/C(=C\c1c(-c2ccccc2)[nH]c2ccccc12)S(=O)(=O)c1ccccc1`, the growth was 13.5% in the test with HCT-15 colon; 11.3% in the test with HT29 colon; -23.1% (active) with SNB-75 CNS; 53.7% in the test with SNB-19 CNS; 17.5% in the test with U251 CNS; 9.11% (active) in the test with SK-MEL-5 melanoma. The growth was 13.6% with UACC-62 melanoma; -33.3% (active) with LOX IMVI melanoma; 26.8% in the test on SK-MEL-28 melanoma; -27.9% (active) in the test on SK-MEL-2 melanoma; 27.9% in the test with EKVX NSCLC; 5.37% (active) with SN12C renal. Moreover, the growth is 14% in the test on UO-31 renal; 10.2% with TK-10 renal; 28.2% in the test with ACHN renal; 41.4% with A498 renal; -35.5% (active) in the test with MOLT-4 leukemia.
Regarding `COc1cc(OC)c(NC(=O)n2ncc3cc(Nc4ncnc5ccccc45)ccc32)cc1Cl`, the growth in the test on HCT-15 colon was 93.8%; with HT29 colon, 80.3%; in the test on SNB-75 CNS, 118%; in the test on SNB-19 CNS, 90.6%; in the test with PC-3 prostate, 97.5%; in the test with SK-MEL-5 melanoma it was 94.3%. Also, the growth with UACC-62 melanoma is 105%; with LOX IMVI melanoma, 102%; with SK-MEL-28 melanoma, 98.7%; in the test with SK-MEL-2 melanoma it was 102%; in the test with EKVX NSCLC it was 33%; in the test with SN12C renal it was 95.6%. Besides, the growth in the test on UO-31 renal is 64.1%; in the test with TK-10 renal it was 30.8%; in the test with ACHN renal, 55.1%; with CAKI-1 renal, 53.6%; in the test on A498 renal it was 54.2%; in the test with CCRF-CEM leukemia it was 102%. In the test with MOLT-4 leukemia, the growth was 96.3%.
Consider `Nc1nc2c(c3cnccc13)C(c1ccc(Cl)c(Cl)c1)Cc1cnccc1-2` (configuration not stated), for which the growth is -19.5% (active) in the test on HCT-15 colon; 8.17% (active) in the test with HT29 colon; -26.9% (active) in the test on SNB-75 CNS; 13.7% in the test with SNB-19 CNS; 5.13% (active) in the test with PC-3 prostate; -92.2% (active) in the test with SK-MEL-5 melanoma. For the same compound, the growth was -37.3% (active) in the test with UACC-62 melanoma; -42.7% (active) in the test on LOX IMVI melanoma; -41.3% (active) with SK-MEL-28 melanoma; -36.3% (active) in the test with SK-MEL-2 melanoma; 5.75% (active) in the test with EKVX NSCLC; 2.42% (active) with SN12C renal. The growth with UO-31 renal was -39.9% (active); in the test on TK-10 renal it was -40% (active); in the test with ACHN renal, -67.1% (active); with CAKI-1 renal, 4.1% (active); with A498 renal it was -45.6% (active); in the test on CCRF-CEM leukemia, 3.33% (active). In the test with MOLT-4 leukemia, the growth was 2.48% (active).
For `O=C(Nc1ccc(-n2cc(-c3ccncc3)c(-c3ccc(Cl)c(O)c3)n2)cc1)c1cc(Cl)cc(Cl)c1`, the growth in the test on HCT-15 colon is 11.1%; with HT29 colon, 1.94% (active); in the test on SNB-75 CNS it was 16.4%; in the test on SNB-19 CNS it was 72.4%; in the test on U251 CNS, 41.9%; in the test with SK-MEL-5 melanoma, -85.1% (active). The growth with UACC-62 melanoma is 39.2%; in the test with LOX IMVI melanoma, 40.3%; in the test on SK-MEL-28 melanoma, 29.7%; with EKVX NSCLC it was 75.7%; with SN12C renal, 70.2%; in the test on UO-31 renal it was 12.3%. Besides, the growth in the test with TK-10 renal is 61.3%; in the test with ACHN renal, 57.3%; in the test on CAKI-1 renal, -32.1% (active); in the test on A498 renal, 95.9%; with MOLT-4 leukemia, 24.3%.
Regarding `N#Cc1c2ncccc2c2nnc3cc(Cl)c(Cl)cc3n12`, the growth was 82.9% with HCT-15 colon; 95.2% in the test with HT29 colon; 67.1% in the test with SNB-75 CNS; 101% in the test with SNB-19 CNS; 90.6% with U251 CNS; 92.4% in the test with SK-MEL-5 melanoma. For the same compound, the growth in the test on UACC-62 melanoma is 90.8%; with LOX IMVI melanoma it was 97.4%; with SK-MEL-28 melanoma, 80.9%; in the test with EKVX NSCLC, 84.1%; in the test on SN12C renal, 110%; in the test on UO-31 renal it was 76.3%. Moreover, the growth in the test on TK-10 renal is 67.7%; in the test with ACHN renal, 84.5%; in the test with CAKI-1 renal, 70.3%; in the test on A498 renal it was 115%; with MOLT-4 leukemia it was 98.9%.
